A selection: hits, their analogues and other compounds. The true share with any hit is near 10%.
BAZ2B block = BAZ2B (human) inhibition. Q9UIF8. 360,000 tested, 4.4% active. AlphaScreen BAZ2B-H3K14Ac peptide displacement. Potency, µM (titrated, usually from 114 µM), for the others: top-dose activity change, negative = inhibition, hits mostly inhibitors. AID 504333; also: % is scaled to controls: 0 for no effect and ±100 for the full control effect; nearly all actives have a fitted effect of over 60% in size
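Complex of BAZ2B and biotin-H3K14Ac (50 nM apiece) forms over 30 min at RT, then faces library compounds up to 110 uM for another 30 min; AlphaScreen beads added, 20 min dark incubation, luminescence read.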
HP1b binding inh = blocks HP1-beta chromodomain binding to methylated histone tails; P83916; AlphaScreen HP1-beta / biotin-H3K9me3 peptide binding; Potency, µM (series often up to 114 µM), for the others: at the top dose activity change, negative = inhibition, usual class: inhibitors; 390,000 tested, 0.56% active; also: nearly all actives have a fitted effect of over 70% in size
Target sequence (P83916 whole entry, looked up): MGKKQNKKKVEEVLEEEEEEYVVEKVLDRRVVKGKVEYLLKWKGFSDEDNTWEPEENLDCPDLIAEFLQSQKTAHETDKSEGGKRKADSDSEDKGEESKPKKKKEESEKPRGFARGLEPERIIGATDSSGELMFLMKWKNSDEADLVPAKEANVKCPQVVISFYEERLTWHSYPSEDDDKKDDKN
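HP1-beta protein (50 nM final) preincubated 30 min at room temperature with biotinylated H3(1-18)K9me3 peptide (50 nM) in PBS pH 7.4, 0.01% Tween-20, then compound added for 30 min. AlphaScreen streptavidin donor/nickel chelate acceptor beads (10 ug/mL final), 30 min dark, luminescence read.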
GLS inhibitor = glutaminase GLS (human) inhibition; GLS enzymatic activity, qHTS titration; AID 624170; Potency, µM (titrated, usually from 45.5 µM), without a hit: at the highest dose activity change, negative = inhibition, most hits filed as inhibitors; O94925; 410,000 tested, 0.21% active; also: % is scaled to controls: 0 for no effect and ±100 for the full control effect
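Compounds were pin-transferred onto hKGA, after which L-glutamine (1 mM solution) and a detection mix of glutamate oxidase, HRP and Amplex Red were added. Initial and 30 min RT fluorescence reads were collected.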
G9a inh = inhibitors of human histone lysine methyltransferase G9a | Q96KQ7 | G9a H3K9 monomethylation, AlphaScreen, 2 h | Potency, µM (top dose mostly 102 µM), for inactives: top-dose activity, negative = inhibition, most hits filed as inhibitors | 350,000 tested, 8.8% active; also: % is scaled to controls: 0 for no effect and ±100 for the full control effect; nearly all actives have a fitted effect of over 75% in size
Target sequence (Q96KQ7 913-1193 limits assumed): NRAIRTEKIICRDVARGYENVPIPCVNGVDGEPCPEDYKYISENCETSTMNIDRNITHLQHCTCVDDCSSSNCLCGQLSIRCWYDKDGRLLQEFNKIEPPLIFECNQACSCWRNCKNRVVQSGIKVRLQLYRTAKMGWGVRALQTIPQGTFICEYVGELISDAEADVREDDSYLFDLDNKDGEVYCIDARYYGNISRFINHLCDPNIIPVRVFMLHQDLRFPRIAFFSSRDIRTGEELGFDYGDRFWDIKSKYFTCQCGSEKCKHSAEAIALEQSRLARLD
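Quantitative HTS format: methyltransferase activity on a biotin-tagged H3K9 peptide is measured by AlphaScreen, using a rabbit anti-monomethyl-H3K9 antibody with streptavidin donor and anti-IgG acceptor beads. Final levels are 20 nM enzyme, 500 nM peptide, 20 uM SAM; 2 h RT.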
JMJD2A Tudor inh = JMJD2A Tudor domain (human) inhibition; 390,000 tested, 4.4% active; AlphaScreen JMJD2A-Tudor / H3K4me3 peptide binding; Potency, µM (top dose mostly 114 µM), for the others: at the highest dose activity change, negative = inhibition, usual class: inhibitors; O75164; also: % is scaled to controls: 0 for no effect and ±100 for the full control effect; nearly all actives have a fitted effect of over 50% in size
Active calls of the source: *; ? = inconclusive; / = no result shown; [ ] = dose if it differs, or a comment. Calls follow the shape of the dose curve; as a rule, active = well fitted curve in the direction sought with a large enough effect; inconclusive = small, poorly fitted or top-dose-only effect, or another doubt; inactive = no such curve, though single readings can be large; an effect the other way counts as inactive or inconclusive. Potency is read from the fitted curve at half-maximal effect.

SMILES	BAZ2B block	HP1b binding inh	GLS inhibitor	G9a inh	JMJD2A Tudor inh
O=C1C=CC(=O)N1c1ccc2ccccc2c1	/	?	12.2%	/	17.8µM*
O=C(COC(=O)Cc1ccc(Cl)cc1)Nc1ccc2[nH]c(=O)[nH]c2c1	?	14.9%	2.0%	50.1µM*	-9.0%
COc1ccc(OCC(=O)Nc2c(C(=O)N(CCN(C)C)Cc3ccco3)oc3ccccc23)cc1	70.8µM*	?	13.8%	15.4%[59 µM]	?
CC(=O)N1[C@H](C)C=C[C@]1(Cc1ccccc1)C(=O)NCCc1c[nH]c2ccccc12	?	24.7%	6.6%	?	-24.3%
COc1cc(-c2n[nH]c(=S)n2/N=C/c2cccn2C)cc(OC)c1OC	?	?	?	?	1.26µM*
O=C(C=Cc1ccccc1)c1cc(Br)ccc1O	/	23.0%	-8.2%	/	19.9%
CS(=O)(=O)c1ccc(C(=O)Nc2ccc(N3CCCC3)cc2)c(Cl)c1	-12.5%	-9.7%	3.0%	10µM*	-16.7%
Cc1c(C(=O)Nc2ccc(F)cc2F)oc2ccc3c(c12)C(=O)CC(C)(C)O3	?	17.6%	-15.1%	-33.4%[59 µM]	-14.7%
OCCN1CCN(Cc2cccc(Oc3ccc(Cl)cc3)c2)CC1	?	15.1%	0.4%	?	-19.5%
Cc1nc(Nc2cnc(/C=C/c3cc(C(=O)Nc4cccc(C(F)(F)F)c4)ccc3C)cn2)cc(N2CCNCC2)n1	-38.0%	?	0.3%	31.6µM*	?
Cc1ccc(N=C2NC(=O)S/C2=C\c2ccco2)cc1	63.1µM*	0.8%	-5.3%	?	17.8µM*
COc1ccc(S(=O)(=O)CCC(=O)Nc2cc(C)ccc2OC)cc1	-1.0%	33.1%	0.4%	28.2µM*	-13.1%
Cc1[nH]n(-c2ccccc2)c(=O)c1Sc1ccc(Cl)cc1	-32.9%	14.0%	-2.8%	?	-20.5%
O=C(Nc1cccc(F)c1)/C(=C/c1ccco1)NC(=O)c1ccco1	-29.9%	-24.5%	8.9%	28.2µM*	?
CCN1CCN(Cc2ccc(NC(=O)c3cc(NC(=O)C(=O)c4c[nH]c5ccccc45)cc(OC)c3)cc2C(F)(F)F)CC1	39.8µM*	?	1.0%	1.4%[12.7 µM]	35.5µM*
COc1ccc(CNC(=O)c2ccccc2SCC(=O)N2CCCC2)cc1OC	-5.0%	24.6%	-0.5%	44.7µM*	-9.8%
O=C1c2ccccc2C(=O)N1c1ccc(S(=O)(=O)N2CCOCC2)cc1	/	29.2%	/	/	-4.3%
O=C(COC(=O)c1ccc(Br)o1)Nc1ccc2[nH]c(=O)[nH]c2c1	7.1%	25.4%	-8.6%	17.2%[12.7 µM]	-9.8%
CCOC(=O)c1ccc(NC(=O)Cc2ccc(-n3c(CC)nc4cccnc43)cc2)cc1	-17.3%	21.1%	5.1%	-7.9%[59 µM]	-9.7%
CC(=O)Nc1cccc(S(=O)(=O)Nc2ccc(C)c(C)c2)c1	/	/	/	/	-15.6%
Cn1c(CSc2nc3ccccc3s2)n[nH]c1=S	9.8%	-26.7%	7.0%	2.51µM*	31.6µM*
Cc1cc(C)nc(NC(N)=S)n1	-8.6%	29.6%	15.6%	?	-3.7%[11.4 µM]
S=C(NN=C(c1ccccc1)c1ccccn1)N(Cc1ccccn1)Cc1ccccn1	/	?	16.0%	/	12.6µM*
CCc1ccccc1NC(=O)Cn1nc(CC)n2c(cc3sccc32)c1=O	-1.2%	21.8%	-4.8%	0.9%[59 µM]	-8.0%
COCCCNC(=S)NNC(=S)NCCCOC	-17.0%	-25.5%	-16.3%	8.91µM*	12.6µM*
CC1CCCCN1C(=O)COc1ccccc1F (stereo unspecified)	7.7%	-4.8%	12.1%	9.5%	56.2µM*
COCCn1c(NC(=S)NC(=O)C23CC4CC(CC(C4)C2)C3)cc(=O)[nH]c1=O	-13.9%	24.1%	-10.6%	7.3%[59 µM]	-5.1%[11.4 µM]
CC(C)(C)c1ccc(C(=O)NC(=S)NCC2CCCO2)cc1 (stereo unspecified)	-29.9%	18.1%	4.1%	39.8µM*	-15.2%

Screening results: PubChem BioAssay, National Center for Advancing Translational Sciences (NCATS)
